Common to all, as to parameters: species or system human, MV4-11 + K-562 + COLO205 + SK-N-BE2 + OVCAR-8
For assay [1], the system named is MAPK10. To be noted: read-out: apparent Kd; compound concentrations:100 nM and 1000 nM (sheet 'Samples'); n = 1.
For assay [2], the system named is MAPK11. To be noted: read-out: apparent Kd; compound concentrations:100 nM and 1000 nM (sheet 'Samples'); n = 1.
The test system of assay [3] is MAPK14. To be noted: read-out: apparent Kd, n = 1.
The test system of assay [4] is MAPK8. As to conditions: read-out: apparent Kd; compound concentrations:100 nM and 1000 nM (sheet 'Samples'); n = 1.
Assay [5] concerns MAPK9. To be noted: read-out: apparent Kd; compound concentrations:100 nM and 1000 nM (sheet 'Samples'); n = 1.
The subject of assay [6] is MAPKAPK2. As to conditions: read-out: apparent Kd, n = 1.
Assay [7] relates to PIP4K2C. To be noted: read-out: apparent Kd; compound concentrations:100 nM and 1000 nM (sheet 'Samples'); n = 1.
In assay [8] the test system is NLK. As to conditions: read-out: apparent Kd, n = 1.
Assay [9] relates to RIPK2. As to conditions: read-out: apparent Kd; compound concentrations: 100 nM and 1000 nM (sheet 'Samples'), CATDS: 0.78129176750212304; n = 1.
In assay [10] the test system is RIPK3. To be noted: read-out: apparent Kd; compound concentrations: 100 nM and 1000 nM (sheet 'Samples'), CATDS: 0.12404115210191501; n = 1.
The subject of assay [11] is STK16. To be noted: read-out: apparent Kd, n = 1.
Assay [12] relates to TESK2. To be noted: read-out: apparent Kd; compound concentrations: 100 nM and 1000 nM (sheet 'Samples'), CATDS: 0.123939134013601; n = 1.
Assay [13] deals with TGFBR2. To be noted: read-out: apparent Kd; compound concentrations: 100 nM and 1000 nM (sheet 'Samples'), CATDS: 0.16011510960484199; n = 1.
Assay [14] relates to MAPK7. To be noted: read-out: apparent Kd; compound concentrations: 100 nM and 1000 nM (sheet 'Samples'), CATDS: 1; n = 1.
For assay [15], the system named is NQO2. As to conditions: read-out: apparent Kd, n = 1.
The subject of assay [16] is MCM5. As to conditions: read-out: apparent Kd; compound concentrations:100 nM and 1000 nM (sheet 'Samples'); n = 1.
In assay [17] the test system is TNIK. To be noted: read-out: apparent Kd, n = 1.
Assay [18] concerns STK4. As to conditions: read-out: apparent Kd; compound concentrations: 100 nM and 1000 nM (sheet 'Samples'), CATDS: 0.289467796660549; n = 1.
In assay [19] the test system is MTOR. To be noted: read-out: apparent Kd; compound concentrations: 100 nM and 1000 nM (sheet 'Samples'), CATDS: 7.1154294212896999E-2; n = 1.
Assay [20] concerns PDGFRB. As to conditions: read-out: apparent Kd; compound concentrations: 100 nM and 1000 nM (sheet 'Samples'), CATDS: 5.6462124359458001E-2; n = 1.
Assay [21] relates to PI4KA. To be noted: read-out: apparent Kd; compound concentrations: 100 nM and 1000 nM (sheet 'Samples'), CATDS: 9.2469758478665204E-2; n = 1.
The subject of assay [22] is PI4KB. To be noted: read-out: apparent Kd; compound concentrations: 100 nM and 1000 nM (sheet 'Samples'), CATDS: 6.1584731713773599E-2; n = 1.
Assay [23] relates to PIK3C2A. As to conditions: read-out: apparent Kd; compound concentrations: 100 nM and 1000 nM (sheet 'Samples'), CATDS: 5.5656712709310899E-2; n = 1.
The subject of assay [24] is PIK3C2B. As to conditions: read-out: apparent Kd; compound concentrations: 100 nM and 1000 nM (sheet 'Samples'), CATDS: 0.103549921719069; n = 1.
Assay [25] concerns PIK3CA. To be noted: read-out: apparent Kd; compound concentrations: 100 nM and 1000 nM (sheet 'Samples'), CATDS: 0.27321348763970998; n = 1.
Assay [26] concerns PIK3CB. As to conditions: read-out: apparent Kd; compound concentrations: 100 nM and 1000 nM (sheet 'Samples'), CATDS: 0.12993654601332599; n = 1.
Assay [27] has as its system PIK3CD. To be noted: read-out: apparent Kd; compound concentrations: 100 nM and 1000 nM (sheet 'Samples'), CATDS: 0.40484446782600397; n = 1.
Assay [28] deals with PIK3CG. To be noted: read-out: apparent Kd; compound concentrations: 100 nM and 1000 nM (sheet 'Samples'), CATDS: 0.28339263062776299; n = 1.
Assay [29] deals with PRKDC. As to conditions: read-out: apparent Kd; compound concentrations: 100 nM and 1000 nM (sheet 'Samples'), CATDS: 5.8127762202415202E-2; n = 1.
Assay [30] has as its system PBK. To be noted: read-out: apparent Kd; compound concentrations: 100 nM and 1000 nM (sheet 'Samples'), CATDS: 1; n = 1.
The subject of assay [31] is MDN1. As to conditions: read-out: apparent Kd; compound concentrations: 100 nM and 1000 nM (sheet 'Samples'), CATDS: 0.24349694063925101; n = 1.
The subject of assay [32] is PIK3C3. As to conditions: read-out: apparent Kd, n = 1.
For assay [33], the system named is RIOK2. To be noted: read-out: apparent Kd; compound concentrations: 100 nM and 1000 nM (sheet 'Samples'), CATDS: 0.23086501182720201; n = 1.
Assay [34] deals with TGFBR1. To be noted: read-out: apparent Kd; compound concentrations: 100 nM and 1000 nM (sheet 'Samples'), CATDS: 0.25129467412206702; n = 1.
Assay [35] deals with NEK9. To be noted: read-out: apparent Kd; compound concentrations: 100 nM and 1000 nM (sheet 'Samples'), CATDS: 1; n = 1.
Where [36] appears, read: compound concentrations:100 nM and 1000 nM (sheet 'Samples').
[37] abbreviates: compound concentrations: 100 nM and 1000 nM (sheet 'Samples'), CATDS: 1.

This passage reports potency estimated from few doses results from article PMC11062922 (Nature Chemical Biology, 2023).

Like-named read-outs stand apart in the source and are kept apart here.

As for `O=c1[nH]c2nc(NC3CCOCC3)ncc2cc1Oc1ccc(F)cc1F` [RO3310867-000], the potency estimated from few doses was 150 nM in assay [1]; 655 nM in assay [2]; 9.96 nM in [3] (compound concentrations: 100 nM and 1000 nM (sheet 'Samples'), CATDS: 0.37744016768512201); 554 nM in assay [4]; 98.4 nM in assay [5]; 5.98 nM in assay [6] (setting [36]). The potency estimated from few doses in [7] is 781 nM.
Consider `Cc1cc(-c2cnc(N)c3c(-c4ccc5scnc5c4)csc23)n(C)n1` [GSK843], for which the potency estimated from few doses in assay [8] (compound concentrations: 100 nM and 1000 nM (sheet 'Samples'), CATDS: 0.25956792289458103) was 168 nM; in assay [9] it was 15.6 nM; in [10], 1430 nM; in assay [11] (compound concentrations: 100 nM and 1000 nM (sheet 'Samples'), CATDS: 0.11776221232306), 1750 nM; in [12], 1430 nM; in [13] it was 616 nM.
As to `CCOc1cc(C(=O)N2CCC(N3CCN(C)CC3)CC2)ccc1Nc1ncc2c(n1)N(C1CCCC1)c1ccccc1C(=O)N2C` [ERK5-IN-1], in assay [14], the potency estimated from few doses was 813 nM.
With `OCCCNc1nccc(-c2c(-c3cccc(C(F)(F)F)c3)nn3cc(C(F)(F)F)ccc23)n1` [GW630813X], the potency estimated from few doses in assay [3] (compound concentrations: 100 nM and 1000 nM (sheet 'Samples'), CATDS: 0.49980022483794101) was 1060 nM; in [6] (compound concentrations: 100 nM and 1000 nM (sheet 'Samples'), CATDS: 0.50019993493019099), 1060 nM.
Take `COc1cccc(-c2cc(-c3c[nH]nc3-c3ccccn3)ccn2)c1` [GW680338X]: in assay [15] (setting [36]), the potency estimated from few doses is 424 nM.
For `COc1cccc(-c2ccc3c(NC(=O)C4CC4)n[nH]c3n2)c1` [SB-710903], the potency estimated from few doses in assay [16] is 2020 nM; in [8] (setting [36]) it was 1900 nM; in [17] (setting [36]), 1640 nM.
Regarding `COc1cc(Nc2nccc(N3CCC(NC(=O)c4cc5ccccc5s4)C3)n2)cc(OC)c1OC` (stereo not shown) [GSK1379760A], the potency estimated from few doses in assay [15] (setting [37]) is 1030 nM.
`O=C(Nc1n[nH]c2cc(-c3cccc(F)c3F)ccc12)C1CC1` [SB-733894]: the potency estimated from few doses in assay [8] (compound concentrations: 100 nM and 1000 nM (sheet 'Samples'), CATDS: 0.29749178894258499) was 1860 nM; in assay [18], 1990 nM; in assay [17] (compound concentrations: 100 nM and 1000 nM (sheet 'Samples'), CATDS: 0.457886576185151), 808 nM.
`COc1ccc(-c2cc3c(C)nc(N)nc3n([C@H]3CC[C@H](O)CC3)c2=O)cn1` [PFE-PKIS_40]: the potency estimated from few doses in assay [19] was 382 nM; in assay [20], 1550 nM; in [21] it was 96.5 nM; in assay [22] it was 875 nM; in [23], 1720 nM; in assay [24], 55.7 nM. Besides, the potency estimated from few doses in assay [25] was 1.69 nM; in [26], 19.7 nM; in [27], 0.817 nM; in assay [28] it was 1.57 nM; in assay [29], 1260 nM.
On to `N#Cc1cccc(C(=O)c2cnn(-c3ccc(F)cc3)c2N)c1` [RO1153321-000], for which the potency estimated from few doses in assay [30] is 1730 nM.
In the case of `Nc1nc(-c2nccs2)c(-c2ccnc3ccccc23)s1` [GW693542X], the potency estimated from few doses in assay [31] was 1860 nM; in [32] (compound concentrations: 100 nM and 1000 nM (sheet 'Samples'), CATDS: 0.27915457125427801), 1430 nM; in assay [33] it was 2090 nM; in [34], 1750 nM.
`Cn1cnc2c(N)ncnc21` [SKF-97623]: the potency estimated from few doses in assay [15] (setting [37]) was 1300 nM.
As to `Cl.Cn1c(=O)c(Oc2ccc(F)cc2F)cc2cnc(NCCS(C)(=O)=O)nc21` [RO3309294-001], the potency estimated from few doses in [3] (setting [37]) was 344 nM.
Regarding `COc1cc(Nc2ncc3c(C)nc(-c4cccc(Oc5ccccc5)c4)n3n2)cc(OC)c1OC` [GW861893X], in assay [35], the potency estimated from few doses was 584 nM.
With `Nc1n[nH]c2ncc(-c3ccccc3)cc12` [SB-517081_KCGS], the potency estimated from few doses in [3] (setting [36]) was 1590 nM; in [32] (setting [36]) it was 1320 nM; in assay [11] (setting [36]), 1630 nM.
